# PubChem BioAssay AID1851 (National Center for Advancing Translational Sciences (NCATS), 2009)
# Out of some 16,000 compounds screened, about 2,600 (16%) were called active. Another 20% or so got no clear call; they are omitted. The sample holds actives, similar compounds and a random draw of the others, so the mix is not that of the screen. The call rests on the fitted dose curve; in most records, active means well fitted curve in the direction sought with a large enough effect; inconclusive means small, poorly fitted or top-dose-only effect, or effect the other way; inactive means no such curve, though single readings can be large or run the other way.
# Target: Cytochrome P450 2D6 (Homo sapiens) (UniProt P10635)
# Sequence (P10635 whole entry, looked up): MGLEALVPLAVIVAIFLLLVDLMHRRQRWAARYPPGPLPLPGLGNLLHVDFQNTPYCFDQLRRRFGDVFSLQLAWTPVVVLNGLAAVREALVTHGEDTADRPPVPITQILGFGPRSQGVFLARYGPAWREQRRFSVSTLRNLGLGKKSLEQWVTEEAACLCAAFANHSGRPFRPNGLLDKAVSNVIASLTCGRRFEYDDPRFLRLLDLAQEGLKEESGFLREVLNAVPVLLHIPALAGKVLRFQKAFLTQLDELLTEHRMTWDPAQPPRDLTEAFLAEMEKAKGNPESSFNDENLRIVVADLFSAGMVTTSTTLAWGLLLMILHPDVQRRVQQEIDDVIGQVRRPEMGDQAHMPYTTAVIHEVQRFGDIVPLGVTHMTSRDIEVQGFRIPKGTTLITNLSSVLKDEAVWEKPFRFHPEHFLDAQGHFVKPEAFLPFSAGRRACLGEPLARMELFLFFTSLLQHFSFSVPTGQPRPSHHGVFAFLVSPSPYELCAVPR
# Assay: Cytochrome panel assay with activity outcomes
# Details: recombinant CYP, pro-luciferin dealkylation, luminescence, p450-cyp2d6; series mostly up to 57.1 µM; activity, negative = inhibition: at the top concentration
# On the % scale 0 is the no-effect control and ±100 the full control effect.
SMILES,AC50,"activity, negative = inhibition"
CCCCC/C=C\C/C=C\C/C=C\C/C=C\CCCC(=O)NCC(=O)O,–,3.86% (inactive)
c1cnc(N2CC[C@@]3(CCCNC3)C2)nc1,7940 nM (active),–
CN1CCc2cc(O)cc3c2[C@H]1Cc1ccc(O)c(O)c1-3,–,-16% (inactive)
CN1C(=O)CCS(=O)(=O)[C@H]1c1ccc(Cl)cc1,–,3.35% (inactive)
CC1(C)CCC(C)(C)c2c1ccc(O)c2Cc1c(O)ccc2c1C(C)(C)CCC2(C)C,–,4.74% [at 11.4 µM] (inactive)
O=[N+]([O-])c1ccc2nc(N3CCNCC3)ccc2c1,–,-12.8% (inactive)
O=C(O)C(C(=O)O)P(=S)(S)c1ccccc1 (stereo unspecified),–,8.23% [at 11.4 µM] (inactive)
C[C@]12CCC3c4ccc(OCC(=O)O)cc4CCC3C1CCC2=O (stereo partly specified),–,12.6% [at 11.4 µM] (inactive)
c1ccc(C[C@@H](c2ccccc2)N2CCCCC2)cc1,2000 nM (active),–
Nc1nc(N)c(N=Nc2ccc([As](=O)(O)O)cc2)c(=O)[nH]1,–,13.1% [at 11.4 µM] (inactive)
CN(C)c1ccc(NC(=O)CN2C(=O)CN=C(c3ccccc3)c3ccccc32)cc1,–,-11.3% (inactive)
Fc1ccc(CCNCc2ccc(Cl)c(Cl)c2)cc1,398 nM (active),–
CCCCc1nc2ccccc2c(=O)n1-c1ccccc1[N+](=O)[O-],–,-22.1% (inactive)
N[C@@H](Cc1cc(Br)c(O)c(Br)c1)C(=O)O,–,10.2% [at 11.4 µM] (inactive)
C=CCN1C(=O)NC(=O)/C(=C/c2cccn2C)C1=O,–,26.3% (inactive)
O=[N+]([O-])c1cc([As](=O)(O)O)ccc1O,–,-1.12% [at 25.6 µM] (inactive)
O=C(O)C[O][Sb][O]CC(=O)O,–,2.9% [at 11.4 µM] (inactive)
C[C@H](N)Cc1c[nH]c2ccc(OCc3cccs3)cc12,794 nM (active),–
CC(C(=O)c1c[nH]c2ccccc12)N1CCSCC1 (stereo unspecified),6310 nM (active),–
CN1[C@@H]2CC[C@H]1CC(O)C2 (stereo partly specified),–,-4.03% [at 25.6 µM] (inactive)
NS(=O)(=O)C[C-]1C=C[CH]([Sb-]([Cl])([Cl])([Cl])([Cl])[Cl])C=C1.c1ccncc1 (stereo unspecified),–,7.69% [at 11.4 µM] (inactive)
C[N+]1(C)CCN(c2ccccc2)CC1,–,-13.7% (inactive)
CCN1C[C@@]2(COC)CC[C@H](OC)[C@]34[C@@H]1[C@]1(OCO[C@@]15C[C@@H](OC)C1C[C@H]3[C@H]5[C@@H]1OC)[C@H](O)[C@@H]24,–,2.41% [at 25.6 µM] (inactive)
[N-]=[N+]=NCC(=O)c1c[nH]c(=O)[nH]c1=O,–,8.7% [at 11.4 µM] (inactive)
c1cc(CCN2CCCCC2)ccn1,–,-18.4% [at 11.4 µM] (inactive)
Fc1ccc(CCNCc2cccc(Cl)c2)cc1,794 nM (active),–
